# Experimental data taken from PubChem BioAssay AID463215 (Sanford-Burnham Center for Chemical Genomics, 2010).
# Hit rate of the full screen: of about 4,600 compounds, about 2,900 (63%) were called active.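 How the source made its calls: active means inhibition of yeast growth at or above a set limit in either of two replicates at 10 µM; inactive means the rest.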 So high a share suggests a set chosen from earlier hits. This excerpt belongs to a sample that is enriched for actives.
# Test: growth inhibitors of wild-type TIM10 yeast, confirmation, counter-screen for tim10-1 synthetic lethality project, single concentration, luminescence, S. cerevisiae (AID 463215);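 further: isogenic wild-type TIM10 control yeast grown in succinate dextrose medium; 0% = yeast with DMSO and 100% = medium wells lacking yeast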
# Settings: S. cerevisiae tim10 strain growth, BacTiter-Glo luminescence, 24 h; at 10 µM; active compounds read high
row,SMILES,inhibition
1,COc1cccc(N2C(=O)NC(=O)/C(=C\c3ccc([N+](=O)[O-])s3)C2=O)c1,39.2% (active)
2,Cc1ccc(-c2nc3ccccc3c(=O)n2-c2ccc(Br)cn2)cc1,46.5% (active)
3,C/C(=N/O)c1ccc2ccc3ccccc3c2c1,42.5% (active)
4,O=C1NC(=O)N(c2ccccc2)C(=O)/C1=C/c1ccc([N+](=O)[O-])s1,40% (active)
5,Cc1cc2ccccn2c1C(C[N+](=O)[O-])c1c(F)cccc1Cl (stereo not given),36.1% (active)
